Among the data in PubChem BioAssay (EPA / NIEHS) are outcome and AC50 values, retold here.

Assay [1] in a line: ATG_XTT_Cytotoxicity: Cytotoxicity Assessment in the Attagene TRANS-FACTORIAL HepG2 Assay (AID 2283584). Summed up:
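HepG2 cells transiently transfected with GAL4-UAS multiple reporter units, dosed 24 h; cytotoxicity read by XTT as loss of signal versus DMSO baseline.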

Assay [2] concerns the target Cellular tumor antigen p53 (Homo sapiens) (UniProt P04637). The assay can be described thus: TOX21_p53_BLA_p2_ratio: Tox21 HCT-116 p53 Agonism Beta-lactamase Assay, Ratio, Phase 2 (AID 2283592). Summed up: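 HCT-116 cells with p53-responsive beta-lactamase reporter, 4000 cells/well, preincubated 5 h, then compound in DMSO (217-fold dilution) for 16 h at 37C. CCF4-AM substrate 2 h at room temperature; 460/530 nm emission ratio fitted upward versus DMSO.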

Assay [3] is described as follows: TOX21_p53_BLA_p4_viability: Viability Assessment in the Tox21 HCT-116 p53 Agonism Beta-lactamase Assay, Phase 4 (AID 2283597).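 Also: hits lower the luminescence signal meaning cytotoxicity.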 Summed up:
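HCT-116 p53-bla cells, 4000/well, dosed after 5 h attachment and incubated 16 h at 37 °C, 5% CO2. Viability from CellTiter-Glo ATP luminescence after 30 min at room temperature, taken after the beta-lactamase read; loss of signal indicates cytotoxicity.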

The target in assay [4] is Cellular tumor antigen p53 (Homo sapiens) (UniProt P04637). The assay can be described thus: TOX21_p53_BLA_p5_ratio: Tox21 HCT-116 p53 Agonism Beta-lactamase Assay, Ratio, Phase 5 (AID 2283599). Summed up: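 Beta-lactamase reporter ratio (blue 460 nm over green 530 nm, 405 nm excitation) after 2 h CCF4-AM loading, in HCT-116 cells exposed 16 h at 37 C to compounds pinned at 217-fold dilution. Increases relative to DMSO baseline scored.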
Cellular tumor antigen p53 (Homo sapiens), sequence (P04637 whole entry, looked up): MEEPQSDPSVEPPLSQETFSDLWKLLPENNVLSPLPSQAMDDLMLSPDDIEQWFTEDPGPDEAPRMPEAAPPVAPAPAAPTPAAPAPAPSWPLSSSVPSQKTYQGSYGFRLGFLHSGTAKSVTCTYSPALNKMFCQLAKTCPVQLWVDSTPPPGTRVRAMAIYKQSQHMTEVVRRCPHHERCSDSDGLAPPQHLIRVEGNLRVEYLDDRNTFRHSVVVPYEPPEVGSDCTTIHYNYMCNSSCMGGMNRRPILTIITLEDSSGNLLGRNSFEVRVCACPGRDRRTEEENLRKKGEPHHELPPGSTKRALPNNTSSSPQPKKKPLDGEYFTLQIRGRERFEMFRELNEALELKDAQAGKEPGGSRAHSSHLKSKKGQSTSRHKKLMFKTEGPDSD

Assay [5] shares this target. In words: TOX21_p53_BLA_p4_ratio: Tox21 HCT-116 p53 Agonism Beta-lactamase Assay, Ratio, Phase 4 (AID 2283601). Summed up: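 Signal is the blue/green (460nm/530nm) ratio of cleaved versus uncleaved CCF4-AM substrate, read after 2 h substrate loading. Cells were HCT116 carrying the p53-responsive beta-lactamase reporter, dosed 16 h at 37C, 5% CO2; CellTiter-Glo measured in parallel.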

Assay [6] is described as follows: TOX21_p53_BLA_p3_viability: Viability Assessment in the Tox21 HCT-116 p53 Agonism Beta-lactamase Assay, Phase 3 (AID 2283593).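 Also: cells exposed to compound for 16 h before reading.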 Summed up:
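Cellular ATP was quantified by CellTiter-Glo luminescence, read after 30 min at room temperature. Beforehand, HCT116 cells (4000/well) received compound 5 h post-seeding, 217-fold diluted from DMSO, then incubated 16 h at 37C.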

Assay [7] deals with Cellular tumor antigen p53 (Homo sapiens) (UniProt P04637). The assay can be described thus: TOX21_p53_BLA_p3_ratio: Tox21 HCT-116 p53 Agonism Beta-lactamase Assay, Ratio, Phase 3 (AID 2283596). Summed up:
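HCT116 p53-bla cells (4000/well) given compound in DMSO (217-fold dilution) after 5 h, incubated 16 h at 37C. CCF4-AM substrate 2 h at room temperature; 460/530 nm emission ratio, gain fitted against DMSO.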

Assay [8] in a line: TOX21_p53_BLA_p5_viability: Viability Assessment in the Tox21 HCT-116 p53 Agonism Beta-lactamase Assay, Phase 5 (AID 2283600). Summed up:
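HCT-116 p53 beta-lactamase reporter cells, 4000/well, were exposed to compound (pin transfer, 217-fold dilution) for 16 hours at 37C. Cellular ATP was read by CellTiter-Glo luminescence after 30 min at room temperature.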

Assay [9] is described as follows: TOX21_p53_BLA_p2_viability: Viability Assessment in the Tox21 HCT-116 p53 Agonism Beta-lactamase Assay, Phase 2 (AID 2283591).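 Also: compound exposure lasted 16 h at 37 °C; actives lower the ATP signal meaning cytotoxicity.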 Summed up:
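Cytotoxicity readout: CellTiter-Glo ATP luminescence, 30 min at room temperature, after the beta-lactamase read. Cells were HCT116 exposed 16 h at 37C to compounds pin-transferred at 217-fold dilution from DMSO stocks.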

Records with an inconclusive call do not appear. The source made the active and inactive calls. The calls were made as follows: active = hit-call score of the fitted dose curve at least 0.9, where 1 is the maximum; inconclusive = response in the unintended direction; inactive = score below 0.9.

Usually AC50 stands for the concentration at which the activity in the assay is half-maximal.

With `Nc1ccc(NCCO)c([N+](=O)[O-])c1`, the outcome in assay [1], in [2], in assay [3], in assay [4] and in assay [5] was inactive.

On to `O=[N+]([O-])c1cccc(Cl)c1`, for which the molecule was called inactive in assay [1], in [2], in [6], in assay [7], in [4] and in assay [5].

`CS(=O)(=O)c1ccc(C2=C(c3ccccc3)C(=O)OC2)cc1`: the outcome in assay [1], in [8] and in [5] was inactive.

For the molecule `Cc1ccc(S(N)(=O)=O)cc1`, the result in assay [1], in [2], in assay [6], in [7], in assay [4] and in [5] was inactive.

For `CN(C)C(=O)Nc1ccc(Oc2ccc(Cl)cc2)cc1`, the outcome in assay [1], in assay [2], in assay [6], in assay [7], in assay [3] and in assay [4] was inactive. Moreover, the call in [8] and in assay [5] was inactive.

For `CC1=CC[C@@]23C[C@@H]1C(C)(C)[C@@H]2CC[C@H]3C`, the molecule was called inactive in [1] and in assay [8].

`CCN(CC)C(=O)N(CC)CC`: the result in [1], in assay [2] and in assay [3] was inactive.

Regarding `CC(C)CC(C)CC(O)CC(C)C` (stereo not given), the result in assay [1], in assay [2], in [6], in assay [7], in assay [3] and in assay [4] was inactive. Also, the call in assay [8] and in [5] was inactive.

Consider `CCOC(=O)COC(=O)c1cc(Oc2ccc(C(F)(F)F)cc2Cl)ccc1[N+](=O)[O-]`, for which the outcome in assay [9], in [2], in [6], in assay [3] and in assay [8] was inactive.

Consider `CCCC1O[C@@H]2C[C@H]3[C@@H]4CCC5=CC(=O)C=C[C@]5(C)[C@H]4[C@@H](O)C[C@]3(C)[C@]2(C(=O)CO)O1` (stereo not given in full), for which the molecule was classed as inactive in [9], in assay [2], in assay [6], in assay [7], in assay [3] and in assay [4]. In addition, the result in [8] and in assay [5] was inactive.

Regarding `c1ccc2[nH]cnc2c1`, the molecule was called inactive in assay [9], in assay [2], in [6], in assay [7], in assay [3] and in assay [5].

`CN(C)C(=S)SC(=S)N(C)C`: the molecule was classed as inactive in assay [9], in [2], in [7], in [3], in assay [4] and in [5].

As for `CCC1(C)NC(=O)NC1=O` (stereo not given), the result in assay [9], in assay [2] and in [6] was inactive.

As to `CCCN(CCC)S(=O)(=O)c1ccc(C(=O)O)cc1`, the result in assay [9], in [2], in assay [6], in [7], in assay [3] and in assay [8] was inactive. In assay [5], the outcome was inactive.

Regarding `CCC(Cl)C(Cl)C(Cl)CC(Cl)C(Cl)C(C)Cl` (stereo not given), the result in assay [9], in [2], in assay [6], in assay [7], in [3] and in assay [4] was inactive. Also, the call in [8] and in assay [5] was inactive.

With `C=C(C)C(=O)OCCOCCOCCOC(=O)C(=C)C`, the molecule was called inactive in assay [9], in [2], in assay [6], in [7], in [4] and in assay [8]. Also, the outcome in assay [5] was inactive.

With `O=C(CC(=O)c1ccccc1)c1ccccc1`, the outcome in assay [9], in assay [2], in assay [6], in assay [3], in assay [4] and in [5] was inactive.

`CCCC[P+](CCCC)(CCCC)CCCC`: the molecule was called inactive in assay [9], in [2], in assay [6], in assay [7], in assay [3] and in [4]. In assay [5], the result was inactive.

For `CCc1cc(Cc2cc(CC)cc(C(C)(C)C)c2O)c(O)c(C(C)(C)C)c1`, the AC50 was 4.87 µM (active) in assay [9]; 14.9 µM (active) in assay [2]; 16.1 µM (active) in assay [6]; 32.6 µM (active) in assay [7]; 5.48 µM (active) in assay [3]; 29.3 µM (active) in assay [4]. Further, the AC50 is 20.1 µM (active) in assay [8] and 10.8 µM (active) in [5].

Consider `OCc1cccc(Oc2ccccc2)c1`, for which the molecule was called inactive in assay [9], in assay [2], in assay [6], in assay [7], in assay [3] and in assay [4]. The outcome in [5] was inactive.

Take `COC(=O)Nc1ccc(Cl)c(Cl)c1`: the molecule was classed as inactive in assay [9], in assay [2], in assay [6], in assay [7], in [3] and in assay [4]. Further, the call in assay [8] and in [5] was inactive.

As to `O=C(O)CNc1ccccc1`, the molecule was classed as inactive in [9], in assay [2], in assay [6], in [7], in assay [4] and in [8]. In addition, the outcome in [5] was inactive.

Consider `C=C(C)C(=O)OCCOCCOCCOCCOC(=O)C(=C)C`, for which the call in [9], in [2], in assay [6], in assay [7], in assay [3] and in assay [8] was inactive. For the same molecule, the outcome in assay [5] was inactive.

For the molecule `CSc1c(Cl)c(Cl)c(Cl)c(Cl)c1Cl`, the result in assay [9], in assay [2], in assay [7], in assay [3], in assay [8] and in [5] was inactive. Further, the AC50 in assay [6] was 45.9 µM (active).

As for `Cc1ncc([N+](=O)[O-])n1CCO`, the call in assay [9], in assay [2], in assay [7], in [3], in assay [4] and in [8] was inactive. Also, the outcome in assay [5] was inactive.
